IDE exosite inh – displaces the probe from the exo-site of human IDE | purified IDE, FL-6b probe fluorescence polarization; stronger effect = lower value | P14735 | 17,000 tested, 6.3% active | z-score at 20 µM | AID 1259349;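 active means z-score of -3 or lower, meaning strong loss of probe binding signal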;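 further: His-tagged human IDE residues 42-1019 made in E. coli with 30 nM FL-6b probe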
Target sequence (P14735 42-1019 limits assumed): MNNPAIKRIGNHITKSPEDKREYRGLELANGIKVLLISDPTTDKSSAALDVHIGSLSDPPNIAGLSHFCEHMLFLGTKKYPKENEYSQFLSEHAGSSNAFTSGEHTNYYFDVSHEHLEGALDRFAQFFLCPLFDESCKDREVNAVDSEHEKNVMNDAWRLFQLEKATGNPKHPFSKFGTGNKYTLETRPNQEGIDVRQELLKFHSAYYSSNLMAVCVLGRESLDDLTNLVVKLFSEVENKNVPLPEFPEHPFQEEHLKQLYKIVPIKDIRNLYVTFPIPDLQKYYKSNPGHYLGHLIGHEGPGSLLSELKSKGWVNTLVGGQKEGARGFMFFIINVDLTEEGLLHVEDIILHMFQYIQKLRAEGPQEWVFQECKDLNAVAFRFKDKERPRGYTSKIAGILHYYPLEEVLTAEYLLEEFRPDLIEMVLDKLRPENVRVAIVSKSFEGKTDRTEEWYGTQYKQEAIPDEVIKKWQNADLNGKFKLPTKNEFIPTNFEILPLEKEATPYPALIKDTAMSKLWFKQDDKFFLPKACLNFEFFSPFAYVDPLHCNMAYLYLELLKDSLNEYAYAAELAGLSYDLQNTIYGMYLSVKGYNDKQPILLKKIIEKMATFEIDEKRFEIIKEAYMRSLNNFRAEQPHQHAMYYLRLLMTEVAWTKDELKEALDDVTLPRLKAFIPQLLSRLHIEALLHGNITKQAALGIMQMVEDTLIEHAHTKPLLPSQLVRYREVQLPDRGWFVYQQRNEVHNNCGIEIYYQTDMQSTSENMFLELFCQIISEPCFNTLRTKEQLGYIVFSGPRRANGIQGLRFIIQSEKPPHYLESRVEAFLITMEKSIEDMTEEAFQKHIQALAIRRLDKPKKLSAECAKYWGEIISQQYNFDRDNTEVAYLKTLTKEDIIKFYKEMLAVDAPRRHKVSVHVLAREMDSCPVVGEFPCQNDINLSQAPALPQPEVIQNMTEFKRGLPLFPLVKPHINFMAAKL
* hit, by the source's call. Shown is part of a subset that was picked to be rich in hits.

SMILES | IDE exosite inh
O=C(C1CC1)N1CC(=O)N2[C@H](CO)[C@@H](c3ccc(Br)cc3)[C@H]2C1 | 0.1
CN1c2ccc(Br)cc2[C@@H]2[C@@H](CCN2C(=O)C2CCC2)[C@@H]1CO | -0.16
COc1cccc(C#Cc2ccc([C@@H]3[C@H]4CN(C(=O)Cc5cccnc5)CC(=O)N4[C@H]3CO)cc2)c1 | -5*
N#C[C@@H]1[C@H](c2ccccc2-c2ccccc2)[C@H](CO)N1C(=O)Cc1ccncc1 | 0.41
C/C=C/c1ccc([C@H]2[C@@H](CO)N[C@@H]2CNC(=O)C2CC2)cc1 | 1
CCCC(=O)N1CC2(C1)CN(Cc1ccccc1F)[C@H](CO)c1c2c2ccc(OC)cc2n1C | 0.028
COc1ccc2c3c([nH]c2c1)[C@@H](CO)N(CC1CC1)CC31CCN(C(=O)Nc2cccc(F)c2)CC1 | -0.92
O=C(NCC1CC1)[C@@H]1[C@@H](CO)[C@@H]2Cn3c(ccc(-c4ccccc4F)c3=O)[C@H]1N2Cc1cncnc1 | 0.058
N#C[C@H]1[C@@H](c2ccc(C3=CCCCC3)cc2)[C@H](CO)N1C(=O)Cc1ccncc1 | 6.7
Cc1ccccc1S(=O)(=O)N1CCCCN2[C@H](CO)[C@@H](c3ccc(-c4cccnc4)cc3)[C@H]2C1 | -0.049
CC(C)[C@@H]1CC=CC[C@H](C)Oc2ccccc2C(=O)N(C)[C@@H](C(C)C)C(=O)N1 (mixture of isomers) | -0.82
CN(C)CC#Cc1ccc([C@@H]2[C@H]3CN(C(=O)CN(C)C)CCCCN3[C@H]2CO)cc1 | 1.7
O=C(Cc1ccccc1)N1CC(=O)N2[C@H](CO)[C@H](c3ccc(Br)cc3)[C@H]2C1 | -1.6
O=S(=O)(Cc1ccccc1)N1[C@@H]2CNC[C@H]1C2c1ccc(-c2ccccc2)cc1 (stereo partly drawn) | -0.66
O=C(Nc1cc(F)ccc1F)N1CC(=O)N2[C@H](C1)[C@H](c1ccc(-c3cccnc3)cc1)[C@@H]2CO | -1.8
O=C(Cc1cccnc1)N1CC(=O)N2[C@H](C1)[C@H](c1ccc(-c3cccc(F)c3)cc1)[C@@H]2CO | -1.9
N#C[C@H]1[C@H](c2ccccc2-c2ccccc2F)[C@@H](CO)N1C(=O)C1CCOCC1 | 0.33
C[C@H]1CN([C@@H](C)CO)C(=O)c2ccccc2-c2ccccc2CO[C@H]1CN(C)Cc1cccc(C(=O)O)c1 | 1.1
COc1cccc(-c2ccc(C3[C@H]4CNC[C@@H]3N4C(=O)Nc3ccc(C(F)(F)F)cc3)cc2)c1 (stereo partly drawn) | 2.1
COCC#Cc1ccc([C@H]2[C@@H](CO)N3CCCCN(C(=O)COC)C[C@@H]23)cc1 | 4.1
CN(C)CC(=O)N1CCCCN2[C@H](CO)[C@H](c3ccc(/C=C/c4ccccc4)cc3)[C@@H]2C1 | -7.7*
COc1ccccc1NC(=O)N1CC(=O)N2[C@H](CO)[C@H](c3ccc(-c4ccc(F)cc4)cc3)[C@@H]2C1 | 0.041
CC(C)(O)C#Cc1cccc(-c2nc(C(=O)O)cc3c2[C@H](CCO)N(S(=O)C(C)(C)C)C3)c1 (stereo partly drawn) | -0.11
COc1ccc2c3c([nH]c2c1)[C@H](CO)N(Cc1ccccn1)CC31CCN(C(C)=O)CC1 | -2.8
CCCC#Cc1ccc([C@@H]2[C@H]3CN(C(=O)c4ccccn4)CC(=O)N3[C@H]2CO)cc1 | 2.7
SMILES | IDE exosite inh
COc1cccc(-c2ccc(C3[C@H]4CNC[C@@H]3N4C(=O)Nc3ccccc3OC)cc2)c1 (stereo partly drawn) | -3.9*
CCCC#Cc1ccc([C@@H]2[C@@H](CO)N3C(=O)CN(S(=O)(=O)c4ccccc4C)C[C@H]23)cc1 | -1.6
O=S(=O)(c1ccc(F)cc1)N1C[C@@H]2N[C@H](C1)C2c1ccc(/C=C/c2ccccc2)cc1 (stereo partly drawn) | 0.82
CC(=O)N1[C@H](CO)[C@@H](c2ccccc2)[C@H]1CN(C(=O)NC(C)C)C1CCCC1 | 3.6
O=C(c1ccccn1)N1CC2(C1)[C@H](c1ccccc1)[C@@H](CO)N2Cc1ccc(F)cc1 | -0.18
O=C(C1CCOCC1)N1CC(=O)N2[C@H](CO)[C@@H](c3ccc(-c4ccccc4F)cc3)[C@@H]2C1 | -4.8*
COc1ccccc1C(=O)Nc1ccc2c(c1)C(=O)N(C)C[C@H](OC)[C@H](C)CN(C(C)=O)[C@@H](C)CO2 | -0.45
COCC#Cc1ccc([C@H]2[C@@H](CO)N3CCCCN(S(=O)(=O)c4ccccc4C)C[C@@H]23)cc1 | 4.1
O=C(Cc1cccnc1)N1CC(=O)N2[C@H](CO)[C@H](c3ccc(/C=C/c4ccccc4)cc3)[C@@H]2C1 | -5.1*
COc1ccc(C[C@H]2CCn3nncc3COC[C@@H](c3ccccc3)NC2=O)cc1 | -0.58
CCS(=O)(=O)N1CC(=O)N2[C@H](CO)[C@@H](c3ccc(C#Cc4cccc(F)c4)cc3)[C@H]2C1 | -2.4
COc1cccc(C#Cc2ccc([C@H]3[C@@H](CO)N4C(=O)CN(C(=O)c5ccccc5)C[C@H]34)cc2)c1 | -3.8*
COc1ccccc1C#Cc1ccc([C@H]2[C@H]3CN(S(C)(=O)=O)CCCCN3[C@H]2CO)cc1 | -9.8*
CCc1sc(N2[C@@H](C#N)[C@@H](c3ccccc3-c3cccc(C)c3)[C@@H]2CO)nc1C | 0.36
O=C(NC1CCCCC1)N1CC(=O)N2[C@H](C1)[C@H](c1ccc(-c3cccc(F)c3)cc1)[C@@H]2CO | -6.3*
COCC(=O)N1CCCCN2[C@H](CO)[C@@H](c3ccc(C#Cc4ccccc4)cc3)[C@@H]2C1 | -8.5*
COc1ccc(C#Cc2ccc([C@H]3[C@H]4CN(C(=O)Nc5ccccc5F)CCCCN4[C@H]3CO)cc2)cc1 | 3
CN1CCCCN2[C@H](CO)[C@@H](c3ccc(C#CC4(O)CCCC4)cc3)[C@H]2C1 | 3.3
Cc1ccccc1-c1ccc([C@H]2[C@@H](CO)N3CCCCN(S(C)(=O)=O)C[C@@H]23)cc1 | -2.3
O=C(NC1CCCC1)N1CC(=O)N2[C@H](CO)[C@@H](c3ccc(-c4cccnc4)cc3)[C@@H]2C1 | -12*
CCC(=O)N1CCCCN2[C@H](CO)[C@@H](c3ccc(C#Cc4ccccc4F)cc3)[C@H]2C1 | 1.8
COc1ccc(CN(C)C[C@H]2OCCCC[C@@H](C)Oc3ccc(NC(=O)C4CCCCC4)cc3C(=O)N([C@H](C)CO)C[C@@H]2C)cc1 | 0.93
COc1ccc(-c2ccc([C@H]3[C@@H](C#N)N(C(=O)c4cccc(F)c4)[C@H]3CO)cc2)cc1 | 3.1
Fc1ccccc1-c1ccc(C2[C@H]3CNC[C@@H]2N3CC2CC2)cc1 (stereo partly drawn) | 2
COc1cccc(-c2ccc([C@H]3[C@@H](CO)N4CCCCN(S(=O)(=O)c5cccs5)C[C@H]34)cc2)c1 | 0.91
SMILES | IDE exosite inh
O=C(CN1CCOCC1)N1CC(=O)N2[C@H](CO)[C@@H](c3ccc(/C=C/c4ccccc4)cc3)[C@H]2C1 | -6*
COc1cccc(-c2ccc([C@H]3[C@@H](CO)N4CCCCN(C(=O)c5ccc(F)cc5)C[C@@H]34)cc2)c1 | -0.66
O=C(CN1CCOCC1)N1[C@H](CO)[C@@H]2c3ccccc3NC[C@@H]21 | 3.2
CCCC#Cc1ccc([C@H]2[C@@H](CO)N3C(=O)CN(C(=O)Nc4ccc(F)cc4)C[C@H]23)cc1 | 4
O=S(=O)(c1cccs1)N1CCCCN2[C@H](CO)[C@H](c3ccc(Br)cc3)[C@H]2C1 | 2.6
COc1ccc(NC(=O)N2CCCCN3[C@@H](CO)[C@H](c4ccc(-c5ccccc5C)cc4)[C@@H]3C2)cc1 | -10*
C/C=C/c1ccccc1[C@@H]1[C@@H](CO)N(C(C)=O)[C@H]1C#N | -1.4

Screening results deposited in PubChem BioAssay by Broad Institute.
